Source: PubChem BioAssay (NCI)
About 83,000 compounds went through this panel and 20% of them were active in at least one assay; those are over-represented in the sample as a whole.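 Testing used 96-well plates and a 48-hour single-concentration exposure. Example: -40 means 40% of the starting cells died.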 Active and inactive are the calls of the source. Rule for the calls: active = growth percent below 10; inactive = the rest.

Legend:
Assay in all cases: NCI-60 one-dose screen, 48 h (100 = growth as untreated, 0 = no growth, -100 = all killed)
Details in all cases: 10 µM unless noted
T-47D breast = test system: T-47D breast
BT-549 breast = test system: BT-549 breast
MDA-MB-435 melanoma = test system: MDA-MB-435 melanoma
SW-620 colon = test system: SW-620 colon
MCF7 breast = test system: MCF7 breast
HCT-116 colon = test system: HCT-116 colon
HCC-2998 colon = test system: HCC-2998 colon
KM12 colon = test system: KM12 colon

Measured: growth

CS(=O)(=O)Nc1cc(-c2ccc3ncnc(Nc4ccc(F)c(Cl)c4)c3c2)ccc1Cl
inactive: T-47D breast 12.2% | BT-549 breast 49.4% | MDA-MB-435 melanoma 58.2% | SW-620 colon 75.4% | MCF7 breast 23.9% | HCT-116 colon 59.5% | HCC-2998 colon 79.9% | KM12 colon 52.7%

CCN(CC)CCN1C(=O)c2c(c3c4ccccc4[nH]c3c3ccc4ccccc4c23)C1=O
inactive: T-47D breast 48.7% | BT-549 breast 84.5% | HCT-116 colon 29.2% | HCC-2998 colon 85.5%
active: MDA-MB-435 melanoma -84.8% | SW-620 colon 4.79% | MCF7 breast -50.8% | KM12 colon -15.8%

COc1ccc(C(=O)Nc2ncc(Cc3ccc(Cl)cc3)s2)cc1
inactive: T-47D breast 25.9% | BT-549 breast 17.8% | SW-620 colon 25.7%
active: MDA-MB-435 melanoma 2.35% | MCF7 breast 8.72% | HCT-116 colon 3.61% | HCC-2998 colon 6.76% | KM12 colon 5.8%

Cc1c(C(C)(C)O)cn2ncnc(Oc3ccc(NC(=O)Nc4ccc(Cl)c(C(F)(F)F)c4)c(F)c3)c12
inactive: T-47D breast 40.6% | BT-549 breast 72.4% | MDA-MB-435 melanoma 58% | SW-620 colon 85% | MCF7 breast 32.4% | HCT-116 colon 38.7% | HCC-2998 colon 125% | KM12 colon 43.6%

C(=C(\C1=NCCN1)n1ccc2ccccc21)/c1ccccc1
inactive: T-47D breast 90.3% | BT-549 breast 107% | MDA-MB-435 melanoma 97.7% | SW-620 colon 89.8% | MCF7 breast 84.5% | HCT-116 colon 94% | HCC-2998 colon 103% | KM12 colon 99.4%

c1ccc(-c2nc3ccccc3[nH]2)c(OCCCCCOc2ccccc2-c2nc3ccccc3[nH]2)c1
inactive: T-47D breast 111% | BT-549 breast 88.5% | MDA-MB-435 melanoma 63.5% | SW-620 colon 18.5% | MCF7 breast 19.8% | HCC-2998 colon 92.2% | KM12 colon 98.6%
active: HCT-116 colon -10.4%

O=C(NNc1nc2cc(F)ccc2n2c(CN3CCOCC3)ccc12)c1ccccc1
inactive: T-47D breast 11.8% | BT-549 breast 25.7% | MDA-MB-435 melanoma 27.3% | HCC-2998 colon 32.8% | KM12 colon 12.2%
active: SW-620 colon -1.14% | MCF7 breast -6.31% | HCT-116 colon 0.232%

COc1ccc(CNc2ccc3nc(NC(=O)CN4CCCCCC4)sc3c2)cc1
inactive: T-47D breast 42.8% | BT-549 breast 86.1% | MDA-MB-435 melanoma 94.1% | SW-620 colon 86.7% | MCF7 breast 69.1% | HCT-116 colon 68.6% | HCC-2998 colon 109% | KM12 colon 89.2%

COc1cc(-c2ccc(-c3ccc(C(=N)N)cc3)s2)cc(OC)c1OC
inactive: T-47D breast 55.2% | BT-549 breast 86.3% | MDA-MB-435 melanoma 40.4% | SW-620 colon 20.9% | MCF7 breast 13.6% | HCT-116 colon 15% | KM12 colon 23.4%
active: HCC-2998 colon -19.6%

CCOC(=O)c1[nH]cc2c1CCc1sc(Nc3ccccn3)nc1-2
inactive: T-47D breast 55.4% | BT-549 breast 79.4% | MDA-MB-435 melanoma 86.2% | SW-620 colon 103% | MCF7 breast 57.1% | HCT-116 colon 75.7% | HCC-2998 colon 94.6% | KM12 colon 64.3%

CCOC(=O)c1c(C)nc2ccccc2c1/C=C/c1ccc(F)cc1
inactive: T-47D breast 23.4% | BT-549 breast 73.6% | MDA-MB-435 melanoma 78.7% | SW-620 colon 85.5% | MCF7 breast 23.3% | HCT-116 colon 56.2% | HCC-2998 colon 81.1% | KM12 colon 72.5%

C=CN(C(=O)N1CCN(c2cc3c(cc2F)c(=O)c(C(=O)O)cn3C2CC2)CC1)c1nc(-c2ccc(Cl)cc2)cs1
inactive: T-47D breast 76.2% | BT-549 breast 63.1% | MDA-MB-435 melanoma 74.8% | SW-620 colon 93.9% | MCF7 breast 51.3% | HCT-116 colon 24.1% | HCC-2998 colon 95.9% | KM12 colon 61.8%

NCCCNc1nc2ccccc2c2c(=O)c3cc(Cl)ccc3sc12
inactive: BT-549 breast 83%
active: T-47D breast -6.77% | MDA-MB-435 melanoma -71.1% | SW-620 colon -90.6% | MCF7 breast -75.4% | HCT-116 colon -92.5% | HCC-2998 colon -75.6% | KM12 colon -67.4%

CC(=O)c1c(Nc2cccc(F)c2)[nH]c2c(Cl)cc(Cl)c(Cl)c2c1=O
active: T-47D breast -11.1% | BT-549 breast 8.92% | MDA-MB-435 melanoma 2.08% | SW-620 colon 9.59% | MCF7 breast 2.73% | HCT-116 colon 5.08% | KM12 colon 4.18%
inactive: HCC-2998 colon 10.7%

O=S(=O)(NCCNc1nccc(-c2c(-c3ccc(F)c(O)c3)nc3sccn23)n1)c1ccc(Cl)cc1
inactive: BT-549 breast 29.9% | SW-620 colon 52.3% | MCF7 breast 13.5% | HCT-116 colon 16.7% | HCC-2998 colon 59.6% | KM12 colon 12.6%
active: T-47D breast 2.76% | MDA-MB-435 melanoma 3.65%

CN(C)Cc1cc(C(C)(C)C)cc(Br)c1O
inactive: T-47D breast 99.6% | BT-549 breast 114% | MDA-MB-435 melanoma 101% | SW-620 colon 87.7% | MCF7 breast 87.9% | HCT-116 colon 103% | HCC-2998 colon 109% | KM12 colon 109%

CC(C)(C)CC(C)(C)Nc1c(-c2c(O)c3ccccc3oc2=O)nc2sc3ccccc3n12
inactive: T-47D breast 15.9% | BT-549 breast 51.9% | MDA-MB-435 melanoma 47.9% | SW-620 colon 21.3% | MCF7 breast 28.9% | HCT-116 colon 29.6% | HCC-2998 colon 52.6% | KM12 colon 45.1%

O=C(CN1C(=O)S/C(=C\C(Cl)=C\c2ccccc2)C1=O)NC1CCS(=O)(=O)C1 (configuration not stated)
active: HCT-116 colon 5.67%
inactive: T-47D breast 15.7% | BT-549 breast 76.5% | MDA-MB-435 melanoma 66.2% | SW-620 colon 22.6% | MCF7 breast 13.7% | HCC-2998 colon 103% | KM12 colon 65.4%

CCOC(=O)/C=C1\S/C(=N\Nc2cc(=O)[nH]c3ccc(Br)cc23)N(c2ccccc2)C1=O
active: T-47D breast 7.62%
inactive: BT-549 breast 75.1% | MDA-MB-435 melanoma 94.5% | SW-620 colon 27.8% | MCF7 breast 22.2% | HCT-116 colon 27.1% | HCC-2998 colon 110% | KM12 colon 88.5%

CC(=O)c1ccc(-n2cc(CN3CCN(c4cc5c(cc4F)c(=O)c(C(=O)O)cn5C4CC4)CC3)nn2)cc1
active: HCT-116 colon -9.74%
inactive: T-47D breast 96.4% | BT-549 breast 102% | MDA-MB-435 melanoma 96.3% | SW-620 colon 90% | MCF7 breast 72.9% | HCC-2998 colon 86% | KM12 colon 84.9%

Cc1[nH]c(C(=O)Nc2ccccc2OC2CCN(CCN3CCOCC3)CC2)c(Cl)c1Cl
inactive: T-47D breast 86.6% | BT-549 breast 80.5% | MDA-MB-435 melanoma 105% | SW-620 colon 99.7% | MCF7 breast 87.2% | HCT-116 colon 77.1% | HCC-2998 colon 107% | KM12 colon 103%

CNCC[C@H](Oc1cccc2ccccc12)c1cccs1
inactive: T-47D breast 99.9% | BT-549 breast 94.2% | MDA-MB-435 melanoma 88.5% | SW-620 colon 106% | MCF7 breast 78.1% | HCT-116 colon 68.8% | HCC-2998 colon 79% | KM12 colon 109%

O=C1/C(=C/c2c[nH]c(=O)[nH]c2=O)SC(=S)N1Cc1ccccc1
inactive: T-47D breast 108% | BT-549 breast 107% | MDA-MB-435 melanoma 100% | SW-620 colon 98.7% | MCF7 breast 89.4% | HCT-116 colon 103% | HCC-2998 colon 101% | KM12 colon 101%

CCOC(=O)C1=C(c2ccccc2)N=C2N(c3ccccc3)N=C(C(C)=O)N2C1c1ccc(F)cc1 (configuration not stated)
inactive: T-47D breast 98.8% | BT-549 breast 101% | MDA-MB-435 melanoma 102% | SW-620 colon 99.9% | MCF7 breast 95.1% | HCT-116 colon 97.8% | HCC-2998 colon 115% | KM12 colon 97.6%

COCCn1cc(-c2csc(-c3c[nH]c4ccccc34)n2)c2cccnc21
active: T-47D breast 3.06% | MDA-MB-435 melanoma 2.9% | MCF7 breast 9.88%
inactive: BT-549 breast 21.8% | SW-620 colon 30.7% | HCT-116 colon 16.6% | HCC-2998 colon 42.1% | KM12 colon 15.6%

COc1cc(-c2nccc3[nH]c(-c4cccc5[nH]ccc45)nc23)cc(OC)c1OC
inactive: T-47D breast 39.9% | BT-549 breast 42.5% | SW-620 colon 27% | HCC-2998 colon 21.6% | KM12 colon 16.9%
active: MDA-MB-435 melanoma 1.47% | MCF7 breast 9.9% | HCT-116 colon 4.28%

O=CCCCOCc1ccccc1
inactive: T-47D breast 102% | BT-549 breast 103% | MDA-MB-435 melanoma 107% | SW-620 colon 100% | MCF7 breast 91.7% | HCT-116 colon 105% | HCC-2998 colon 94.2% | KM12 colon 102%

FC(F)(F)c1[nH]ncc1-c1nc2ccc3[nH]ncc3c2c2c1CCCC2
active: T-47D breast 0% | BT-549 breast -24% | SW-620 colon 7.83% | MCF7 breast 1.69% | HCT-116 colon 1.68% | HCC-2998 colon 5.29%
inactive: MDA-MB-435 melanoma 32.1% | KM12 colon 11.1%

COc1ccc2c(c1)C(C)Cc1c(ncnc1-n1cnc3cc(C)ccc31)N2C (configuration not stated)
inactive: T-47D breast 44.6% | SW-620 colon 25% | MCF7 breast 16.1% | HCC-2998 colon 10.7% | KM12 colon 12.2%
active: BT-549 breast -3.64% | MDA-MB-435 melanoma -17.5% | HCT-116 colon 6.84%
